Experimental findings from PubChem BioAssay AID743167 (National Center for Advancing Translational Sciences (NCATS), 2013) are described below.

Values joined by “and” are separate entries in the source; they are usually repeats but may differ in a detail not shown here. Equal values may be shown once. Results filed as inconclusive are left out. Active and inactive are the calls of the source. The call rests on the fitted dose curve; in most records, active means well fitted activation curve with a large enough effect; inconclusive means small, poorly fitted or top-dose-only effect; inactive means flat fitted curve, though single readings scatter.

The assay is described as follows: Extended Characterization of HPGD Inhibitors: PGE2 Assay in A549 Cells. The conditions noted are these: PGE2 HTRF level, 16 h. The text has this:
The central role of HPGD is to inactivate prostaglandins such as prostaglandin E2 (PGE2) or prostaglandin D2 (PGD2). These prostaglandins are involved in a number of processes, including inflammation, differentiation, and cellular signaling, which makes HPGD an important target for pharmacological intervention. A number of prostaglandins of particular biological interest have been identified as substrates of HPGD. […] Over-production of PGE2 has been reported to promote tumor-associated neovascularization, cell proliferation, and tumor growth. […] In this orthogonal assay, we set out to measure if compounds were able to increase PGE2 production NIH Chemical Genomics Center [NCGC] NIH Molecular Libraries Probe Centers Network [MLPCN] MLPCN Grant: MH084681 Assay Submitter (PI): Structural Genomics Consortium
A549 cells, LNCaP cells or media were dispensed in 384-well plates (ProxiPlate-384 Plus, PerkinElmer, Shelton, CT) at 5,000 cells/9.9 uL/well using a CappAero384 multichannel pipette (Odense, Denmark). Separately on the plate, 10 uL of PGE2 calibration standards at a starting assay concentration of 5,000 pg/mL (1:2 dilution, 12-points, n = 1, prepared in media, Cisbio, Bedford, MA) were dispensed. Compounds (100 nL, final concentration range from 41.9 nM to 100 uM) were transferred using an ATS Acoustic Liquid Dispenser (EDC Biosystems, Fremont, CA). After being mixed using an automated liquid handler (CyBio, Jena, Germany), samples were incubated (37 deg C, 5% CO2, under a humidified atmosphere) for 16 hours. PGE2 labeled conjugates were added to each well, first 5 uL of PGE2-d2, followed by 5 uL of anti-PGE2-cryptate, centrifuged (1,500 rpm, 15 sec) and incubated (RT, protected from light) for 5 hours. Time-resolved fluorescence intensity (320 nm excitation, 615 and 665 nm emission) was measured using an Envision plate reader (PerkinElmer). Data was expressed as the ratio of 665 nm/615 nm emissions. Concentration (pg/mL) of samples were calculated from a 4-parameter logistic calibration curves of the PGE2 standards.
Background: Time-resolved FRET reads energy transfer from a long-lived donor to a nearby acceptor.
In the case of `Cc1cc(-c2nnc3n2CCCCC3)c(C)n1-c1ccc(Br)cc1`, the Potency is 0.59 µM (active).
As for `COc1ccc(CSc2nc3ncc(Br)cc3[nH]2)cc1F`, the figure is 7.43 µM (active); as for `Cc1cc(-c2nnc3n2CCCCC3)c(C)n1-c1ccccc1`, 372 nM (active) and 2.64 µM (active).
The figure for `N#Cc1ccccc1CSc1nc2ncc(Br)cc2[nH]1` is 372 nM (active) and 7.43 µM (active) and 743 nM (active); for `O=[N+]([O-])c1ccc(CSc2nc3ncc(Br)cc3[nH]2)cc1` it is 0.235 µM (active); for `CC(C)(C)c1cccc(-n2cnc3cc(C(=O)N4CCCCC4)ccc32)c1` it is 18.7 µM (active).
The figure for `Cc1cccc(-n2cnc3cc(C(=O)N4CCCC(C(F)(F)F)C4)ccc32)c1` (stereo not given) is 1.32 µM (active); for `Cc1cc(-c2nnc3n2CCCCC3)c(C)n1-c1cccc(C#N)c1` it is 2.64 µM (active); for `Cc1cc(-c2nnc3n2CCCCC3)c(C)n1-c1ccncc1` it is 33.2 µM (active).
For the compound `CCCCn1cnc2cc(C(=O)N3CCCCC3)ccc21`, the Potency was 2.96 µM (active).
For the compound `CN1CC[C@@H](c2c(O)cc(O)c3c(=O)cc(-c4ccccc4Cl)oc23)[C@@H](O)C1`, the Potency is 3.32 µM (active).
Regarding `Cc1cc(-c2nnc3n2CCCCC3)c(C)n1-c1ccccn1`, the Potency was 26.4 µM (active).
As for `N#Cc1ccc(CSc2nc3ncc(Br)cc3[nH]2)cc1`, the figure is 0.332 µM (active); as for `O=C(c1ccc2c(c1)ncn2-c1cccc(C(F)(F)F)c1)N1CCCCC1`, 2.64 µM (active).
As for `Cc1ccc(-n2cnc3cc(C(=O)N4CCCCC4)ccc32)cc1`, the figure is 0.469 µM (active); as for `Brc1cnc2nc(SCc3ccccn3)[nH]c2c1`, 5.9 µM (active).
As for `Cc1cc(-c2nnc3n2CCCCC3)c(C)n1-c1ccc(F)cc1`, the figure is 0.662 µM (active).
`COc1ccccc1-n1cnc2cc(C(=O)N3CCCCC3)ccc21`: the Potency was 16.6 µM (active).
On to `Clc1ccc(CSc2nc3ncc(Br)cc3[nH]2)cc1`, for which the Potency is 16.6 µM (active).
The figure for `Cc1cccc(-n2cnc3cc(C(=O)N4CCCCCC4)ccc32)c1` is 2.96 µM (active); for `CC(C)(C)c1ccc(-n2cnc3cc(C(=O)N4CCCCC4)ccc32)cc1` it is 20.9 µM (active); for `Clc1cccc(CSc2nc3ncc(Br)cc3[nH]2)c1` it is 0.296 µM (active).
For the compound `COc1ccc(-n2cnc3cc(C(=O)N4CCCCC4)ccc32)cc1`, the Potency is 0.662 µM (active).
As for `Cc1cc(-c2nnc3n2CCCCC3)c(C)n1-c1ccc(C(F)(F)F)cc1`, the figure is 0.833 µM (active); as for `CC(C)c1cccc(-n2cnc3cc(C(=O)N4CCCCC4)ccc32)c1`, 2.35 µM (active); as for `Cc1ccc(-n2c(C)cc(-c3nnc4n3CCCCC4)c2C)cc1`, 0.166 µM (active).
The figure for `Cc1cc(-c2nnc3n2CCCCC3)c(C)n1-c1cccc(Cl)c1` is 0.59 µM (active).
The figure for `COc1cccc(-n2cnc3cc(C(=O)N4CCCCC4)ccc32)c1` is 0.833 µM (active); for `c1ccc(-n2cc(-c3nnc4n3CCCCC4)c3ccccc32)cc1` it is 1.66 µM (active).
As for `CC(C)(C)n1cnc2cc(C(=O)N3CCCCC3)ccc21`, the Potency is 2.09 µM (active).
The figure for `N#Cc1cccc(CSc2nc3ncc(Br)cc3[nH]2)c1` is 7.43 µM (active).
The figure for `Cc1cccc(-n2cnc3cc(C(=O)N4CCCC4)ccc32)c1` is 1.87 µM (active).
As for `Cc1cccc(-n2cnc3cc(C(=O)N4CCCC(C)(C)C4)ccc32)c1`, the figure is 0.743 µM (active); as for `O=[N+]([O-])c1ccccc1CSc1nc2ncc(Br)cc2[nH]1`, 0.148 µM (active); as for `Brc1cnc2nc(SCc3ccncc3)[nH]c2c1`, 0.833 µM (active).
As for `CCOC(=O)c1ccc(-n2cnc3cc(C(=O)N4CCCCC4)ccc32)cc1`, the Potency was 1.87 µM (active).
The figure for `O=[N+]([O-])c1cccc(CSc2nc3ncc(Br)cc3[nH]2)c1` is 0.418 µM (active); for `Cc1cccc(-n2cnc3cc(C(=O)N4CCC(Br)CC4)ccc32)c1` it is 1.18 µM (active).
`CCCCC[C@H](O)/C=C/[C@H]1[C@H](O)CC(=O)[C@@H]1C/C=C\CCCC(=O)O`: the Potency is 0.148 µM (active).
The figure for `Brc1cnc2nc(SCc3cccnc3)[nH]c2c1` is 8.33 µM (active).
